Reference: PubChem BioAssay (EPA / NIEHS)
Activity calls are given as the source filed them. The calls were made as follows: active = hit-call score of the fitted dose curve at least 0.9, where 1 is the maximum; inactive = score below 0.9.

Key:
Conditions in all cases: mRNA level, 48 h; actives raise or lower the signal
CYP2C9 (gene 1559) = experiment: LTEA_HepaRG_CYP2C9: Life Technologies and Expression Analysis (LTEA) Assay for CYP2C9 using HepaRG (AID 2283484)
Outline: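 CYP2C9 transcript level, quantified by TaqMan qRT-PCR against three housekeeping genes, was fitted bidirectionally relative to 0.5% DMSO. HepaRG cultures were treated 48 h, in duplicate, at eight half-log concentrations topping at 100 uM.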

CYP2E1 (gene 1571) = experiment: LTEA_HepaRG_CYP2E1: Life Technologies and Expression Analysis (LTEA) Assay for CYP2E1 using HepaRG (AID 2283485)
Outline: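 CYP2E1 transcript measured by Fluidigm qRT-PCR against three housekeeping genes in human HepaRG cells treated 48 h (top 100 uM, half-log steps, 0.5% DMSO vehicle). Gain or loss fitted relative to DMSO baseline.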

CYP4A11 (gene 1579) = experiment: LTEA_HepaRG_CYP4A11: Life Technologies and Expression Analysis (LTEA) Assay for CYP4A11 using HepaRG (AID 2283486)
Outline: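 Human hepatic HepaRG cultures receive duplicate 48 h exposures across a concentration-response series topping at 100 uM. Expression changes in CYP4A11 are measured by qRT-PCR relative to DMSO controls.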

[1] = read-out: Cytochrome P450 3A4 (Homo sapiens) (UniProt P08684); experiment: LTEA_HepaRG_CYP3A4: Life Technologies and Expression Analysis (LTEA) Assay for CYP3A4 using HepaRG (AID 2283487)
Outline: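 HepaRG, 48 h exposure, 8-pt CRC from 100 uM (half-log), 0.5% DMSO, duplicates; serum-free induction medium. Readout: CYP3A4 mRNA, qRT-PCR, ACTB/GAPDH/POLR2A normalization. Bidirectional fit vs DMSO.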

[2] = read-out: DNA damage-inducible transcript 3 (DDIT3), DDIT3 (gene 1649); experiment: LTEA_HepaRG_DDIT3: Life Technologies and Expression Analysis (LTEA) Assay for DNA damage-inducible transcript 3 (DDIT3) using HepaRG (AID 2283488)
Outline: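 DDIT3 transcript was quantified by qRT-PCR with ACTB/GAPDH/POLR2A normalization after 48 h chemical treatment of differentiated HepaRG cells in 0.5% DMSO. Dosing was eight-point, half-log, top 100 uM, duplicate wells. Curves fitted bidirectionally versus DMSO.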

[3] = read-out: Pro-epidermal growth factor (Homo sapiens) (UniProt P01133); experiment: LTEA_HepaRG_EGF: Life Technologies and Expression Analysis (LTEA) Assay for Epidermal growth factor (EGF) using HepaRG (AID 2283489)
Outline: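 Concentration-response mRNA assay: HepaRG cells dosed 48 h (max 100 uM, 0.5% DMSO), EGF measured by qRT-PCR and normalized to ACTB/GAPDH/POLR2A.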

[4] = read-out: Ezrin (EZR), EZR (gene 7430); experiment: LTEA_HepaRG_EZR: Life Technologies and Expression Analysis (LTEA) Assay for Ezrin (EZR) using HepaRG (AID 2283491)
Outline: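 Read-out is EZR transcript level by qRT-PCR, normalized to three housekeeping genes and fitted bidirectionally against the DMSO control. Human HepaRG cells received test chemicals for 48 h at eight half-log concentrations up to 100 uM in 0.5% DMSO.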

[5] = read-out: Cytochrome P450 3A7 (Homo sapiens) (UniProt P24462); experiment: LTEA_HepaRG_CYP3A7: Life Technologies and Expression Analysis (LTEA) Assay for CYP3A7 using HepaRG (AID 2283492)
Outline: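 qRT-PCR of CYP3A7 in HepaRG lysates after 48 h treatment; concentration-response (8 points, max 100 uM) analysed bidirectionally relative to 0.5% DMSO controls.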

CYP3A5 (gene 1577) = experiment: LTEA_HepaRG_CYP3A5: Life Technologies and Expression Analysis (LTEA) Assay for CYP3A5 using HepaRG (AID 2283493)
Outline: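 mRNA levels were quantified by qRT-PCR on Fluidigm arrays and normalized to three housekeeping genes. Differentiated HepaRG cells received 48 h exposure (top 100 uM, half-log steps, 0.5% DMSO vehicle, duplicate); bidirectional fitting versus DMSO.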

[6] = read-out: Early growth response protein 1 (EGR1) transcription factor, EGR1 (gene 1958); experiment: LTEA_HepaRG_EGR1: Life Technologies and Expression Analysis (LTEA) Assay for Early growth response protein 1 (EGR1) transcription factor using HepaRG (AID 2283490)
Outline: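 EGR1 transcript levels quantified by qRT-PCR (Fluidigm arrays) against three housekeeping genes after 48 h chemical exposure of HepaRG cells. Eight-point half-log series topping at 100 uM, 0.5% DMSO vehicle, analyzed for gain or loss.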

Measured: AC50

Sequence of Cytochrome P450 3A7 (Homo sapiens) (P24462 whole entry, looked up): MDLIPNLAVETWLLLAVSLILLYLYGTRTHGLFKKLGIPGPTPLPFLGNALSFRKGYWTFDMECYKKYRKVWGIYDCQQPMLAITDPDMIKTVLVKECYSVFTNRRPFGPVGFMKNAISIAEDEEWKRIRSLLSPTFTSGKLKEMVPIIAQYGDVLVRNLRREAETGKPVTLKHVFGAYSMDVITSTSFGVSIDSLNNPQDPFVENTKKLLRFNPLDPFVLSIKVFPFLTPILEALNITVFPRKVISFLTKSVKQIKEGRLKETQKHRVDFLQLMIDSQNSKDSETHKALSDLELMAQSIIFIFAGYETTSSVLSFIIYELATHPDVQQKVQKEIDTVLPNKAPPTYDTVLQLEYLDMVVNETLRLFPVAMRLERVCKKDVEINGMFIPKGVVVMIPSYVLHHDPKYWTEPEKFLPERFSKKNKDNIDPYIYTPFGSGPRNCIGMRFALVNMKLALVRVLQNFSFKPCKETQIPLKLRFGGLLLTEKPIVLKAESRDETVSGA
Sequence of Cytochrome P450 3A4 (Homo sapiens) (P08684 whole entry, looked up): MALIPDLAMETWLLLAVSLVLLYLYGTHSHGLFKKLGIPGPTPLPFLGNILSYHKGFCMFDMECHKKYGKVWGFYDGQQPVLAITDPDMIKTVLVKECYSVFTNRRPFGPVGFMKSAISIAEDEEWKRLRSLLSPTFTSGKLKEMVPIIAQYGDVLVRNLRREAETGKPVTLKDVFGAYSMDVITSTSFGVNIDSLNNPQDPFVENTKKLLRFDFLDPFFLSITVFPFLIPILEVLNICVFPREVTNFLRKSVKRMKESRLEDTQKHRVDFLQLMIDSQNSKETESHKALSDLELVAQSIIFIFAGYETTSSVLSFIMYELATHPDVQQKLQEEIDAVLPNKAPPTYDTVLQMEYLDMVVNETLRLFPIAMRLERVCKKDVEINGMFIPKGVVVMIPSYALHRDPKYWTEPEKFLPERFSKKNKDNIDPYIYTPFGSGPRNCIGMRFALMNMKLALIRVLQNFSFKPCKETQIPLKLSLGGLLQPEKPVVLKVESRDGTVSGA

O=C(O)c1ccc2c(c1)nc(C(=O)NC1CCN(C3CC3)CC1)n2Cc1cc(-c2ccc(Cl)s2)on1
not listed: [6]
inactive: all other assays above

CCCC(CCC)C(=O)O
not listed: [6]
inactive: all other assays above

CCOc1ccc2[nH]cc(C(=O)NCc3ccccc3)c(=O)c2n1
active: CYP2E1 (gene 1571) 63 µM | CYP4A11 (gene 1579) 76.5 µM | [1] 29.2 µM
not listed: CYP3A5 (gene 1577) | [6]
inactive: all other assays above

Cc1ncc([C@@H](CCCCCCc2ccc3c(n2)NCCC3)CC(=O)O)cn1
inactive: CYP2C9 (gene 1559) | [2] | [3] | [5]
active: CYP2E1 (gene 1571) 50 µM | CYP4A11 (gene 1579) 15.7 µM | [1] 31 µM

O=C1CN(N=Cc2ccc([N+](=O)[O-])o2)C(=O)N1
active: CYP2E1 (gene 1571) 52.7 µM | CYP4A11 (gene 1579) 45.7 µM | [2] 80.7 µM
not listed: [1] | CYP3A5 (gene 1577)
inactive: all other assays above

O=C(O)[C@H](O)[C@@H](O)C(=O)O
inactive: [2] | [3] | [4]

CC(C)C(=O)Nc1ccc([N+](=O)[O-])c(C(F)(F)F)c1
active: CYP2C9 (gene 1559) 66 µM | CYP2E1 (gene 1571) 43.9 µM | CYP4A11 (gene 1579) 50.4 µM | [2] 87.5 µM | [3] 50 µM

CCCCCCCCCCCCCCO
not listed: [4] | [6]
inactive: all other assays above

COc1cc2c(c(OC)c1OC)-c1ccc(OC)c(=O)cc1[C@@H](NC(C)=O)CC2
active: CYP2C9 (gene 1559) 0.0777 µM | CYP2E1 (gene 1571) 0.0817 µM | CYP4A11 (gene 1579) 0.0804 µM | CYP3A5 (gene 1577) 0.0995 µM
inactive: [2] | [3] | [4]

O=C(NO)C1(NS(=O)(=O)c2ccc(Oc3ccc(F)cc3)cc2)CCOCC1
active: CYP2E1 (gene 1571) 54.4 µM | CYP4A11 (gene 1579) 71 µM | [1] 4.48 µM | [2] 77.8 µM
inactive: CYP2C9 (gene 1559) | [3] | [5] | CYP3A5 (gene 1577)

OC(CCl)CCl
not listed: [4] | [6]
inactive: all other assays above

Cn1c(=O)c2[nH]cnc2n(C)c1=O
not listed: CYP2C9 (gene 1559) | [4] | [6]
inactive: all other assays above

NC(N)=O
not listed: [4] | [6]
inactive: all other assays above

NC(=O)N(O)[C@@H]1COc2cc(OCc3ccccc3)ccc21
active: CYP2E1 (gene 1571) 50 µM
not listed: [4] | CYP3A5 (gene 1577) | [6]
inactive: all other assays above

C=CCc1cc(S(=O)(=O)c2ccc(O)c(CC=C)c2)ccc1O
active: CYP2C9 (gene 1559) 93 µM | CYP2E1 (gene 1571) 86.3 µM | CYP4A11 (gene 1579) 94.4 µM | [1] 80.4 µM | [2] 84.9 µM | [5] 76.8 µM | CYP3A5 (gene 1577) 9.92 µM
inactive: [3]

COS(C)(=O)=O
not listed: [4] | CYP3A5 (gene 1577) | [6]
inactive: all other assays above

CC1(C)C(=O)N(Cl)C(=O)N1Cl
not listed: [4] | [6]
inactive: all other assays above

C[C@]12C=CC(=O)C=C1CC[C@H]1[C@@H]3C[C@@H](O)[C@](O)(C(=O)CO)[C@@]3(C)C[C@H](O)[C@@]12F
inactive: CYP2C9 (gene 1559) | CYP2E1 (gene 1571) | CYP4A11 (gene 1579) | [1] | [2] | [5]
